Data on 23 compounds can be found in PubChem BioAssay.

Where “and” joins values, the source holds several entries; their conditions need not be identical. Identical values can stand only once. A number with no mark means an inactive call. Calls of active or inactive are those of the source.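 How the source made its calls, unless noted: active means z-score of at least 1.8 in each of two replicates, scored against plate mean and spread of sample wells; inactive means the rest.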

System in one assay: not listed separately
Briefly: galactose survival enhancers in mitochondrial complex I cybrids – cell-based, galactose medium, ATP luminescence, primary screen (AID 1645843).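 Further: positive z means more ATP and so rescue of galactose-driven cybrid death.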 The note with it: complex I mutant cybrid cells, 72 h, hits give high values.
For `CN(Cc1cnc2nc(N)nc(N)c2n1)c1ccc(C(=O)N[C@@H](CCC(=O)O)C(=O)O)cc1`, the z-score was -1.06 and -0.71. With `CCCc1c(OCCCCc2nn[nH]n2)ccc(C(C)=O)c1O`, the z-score was 2.16 (active).

Consider `CCOc1cc(N)c(Cl)cc1C(=O)NCC1CN(Cc2ccc(F)cc2)CCO1` (centres undefined), for which the z-score is 0.725. Same read-out and setting: then `CN1CCN(C2=Nc3cc(F)ccc3Cc3ccccc32)CC1`, with -0.47 and -0.18; and `Cn1c(NCCN(CCO)CCCc2ccc([N+](=O)[O-])cc2)cc(=O)n(C)c1=O`, with 0.115 and 0.85; and `CN(C)CCCSc1ccccc1NC(=O)/C=C/c1ccccc1`, with -0.09 and 0.525. Same read-out and setting: then `COc1ccc(CC2c3cc(OC)c(OC)cc3CC[N+]2(C)CCC(=O)OCCCCCOC(=O)CC[N+]2(C)CCc3cc(OC)c(OC)cc3C2Cc2ccc(OC)c(OC)c2)cc1OC` (centres undefined), with -0.89 and 0.01; and `Cc1c(O)cccc1C(=O)N[C@@H](CSc1ccccc1)[C@H](O)CN1C[C@H]2CCCC[C@H]2C[C@H]1C(=O)NC(C)(C)C`, with -1.03 and -1.48. The same measure, in the same setting: the figure for `Cc1[nH]cnc1CN1CCc2c(c3ccccc3n2C)C1=O` is -0.045; for `Nc1nc(F)nc2c1ncn2[C@@H]1O[C@H](CO)[C@@H](O)[C@@H]1O` it is 0.045 and -0.22; for `COCc1c(C(C)C)nc(C(C)C)c(/C=C/[C@@H](O)C[C@@H](O)CC(=O)O)c1-c1ccc(F)cc1` it is -2.23. For `Brc1c(NC2=NCCN2)ccc2nccnc12`, the z-score is 0.235 and -0.385 and -0.11.

As for `COc1cc(C)c(Cc2cnc(N)nc2N)cc1OC`, the z-score is 0.02. Same read-out and setting: the figure for `O=C(NCCN1CCOCC1)c1ccc(Cl)cc1` is 0.645 and 0.32. `CN(C)CC[C@@H](c1ccc(Br)cc1)c1ccccn1`: the z-score was -0.265. Turning to `CN1CCC(=C2c3ccccc3CCc3sccc32)CC1`, the z-score was -0.795.

Another assay has as its system F380Y. Nature of the assay: BK channel mutant inhibitors and activators – cell-based, U2OS BacMam, thallium flux, beta subunits, selectivity assay, profiling panel (AID 1259406;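 active means thallium flux through the channel raised or lowered by more than 3 SD from vehicle-only wells, actives on both sides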;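 further: initial slope of Thallos dye fluorescence rise after thallium is added; log ratio against the mean of 0.3% DMSO vehicle wells on the same plate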). The following applies: U2OS BacMam BK variants, at 30 µM.
On to `O=C(c1ccc(F)cc1)C1CCN(CCn2c(=S)[nH]c3ccccc3c2=O)CC1`, for which the log fold change Tl+ flux is 0.0153. With `Cc1nc2ccc(CN(C)c3ccc(C(=O)N[C@@H](CCC(=O)O)C(=O)O)s3)cc2c(=O)[nH]1`, the log fold change Tl+ flux is -0.025. Same read-out and setting: then `Cc1ccc(NC(=O)c2ccc(CN3CCN(C)CC3)cc2)cc1Nc1nccc(-c2cccnc2)n1`, with 0.141 (active). For the compound `C[C@]12C[C@H](O)[C@H]3[C@@H](CCC4=CC(=O)CC[C@@]43C)[C@@H]1CC[C@@H]2C(=O)CO`, the log fold change Tl+ flux was 0.0367. For the compound `CC1CCN(CCCC(=O)c2ccc(F)cc2)CC1`, the log fold change Tl+ flux is 0.0312. As for `CNCC(O)c1ccc(O)c(O)c1` (centres undefined), the log fold change Tl+ flux is -0.0223. For the compound `CCN(CC)CC1CCCCN1CC(=O)N1c2ccccc2C(=O)Nc2cccnc21` (centres undefined), the log fold change Tl+ flux was -0.00678. For the compound `CN(Cc1cnc2nc(N)nc(N)c2n1)c1ccc(C(=O)N[C@@H](CCC(=O)O)C(=O)O)cc1`, the log fold change Tl+ flux was -0.0413. On to `CCCc1c(OCCCCc2nn[nH]n2)ccc(C(C)=O)c1O`, for which the log fold change Tl+ flux is 0.0613. On to `CCOc1cc(N)c(Cl)cc1C(=O)NCC1CN(Cc2ccc(F)cc2)CCO1` (centres undefined), for which the log fold change Tl+ flux was -0.0328. In the case of `CN1CCN(C2=Nc3cc(F)ccc3Cc3ccccc32)CC1`, the log fold change Tl+ flux is 0.06. In the case of `Cn1c(NCCN(CCO)CCCc2ccc([N+](=O)[O-])cc2)cc(=O)n(C)c1=O`, the log fold change Tl+ flux was -0.0604. `CN(C)CCCSc1ccccc1NC(=O)/C=C/c1ccccc1`: the log fold change Tl+ flux is 0.0773.

On to `COc1ccc(CC2c3cc(OC)c(OC)cc3CC[N+]2(C)CCC(=O)OCCCCCOC(=O)CC[N+]2(C)CCc3cc(OC)c(OC)cc3C2Cc2ccc(OC)c(OC)c2)cc1OC` (centres undefined), for which the log fold change Tl+ flux is -0.0106. The same measure, in the same setting: the figure for `Cc1c(O)cccc1C(=O)N[C@@H](CSc1ccccc1)[C@H](O)CN1C[C@H]2CCCC[C@H]2C[C@H]1C(=O)NC(C)(C)C` is 0.0722; for `Cc1[nH]cnc1CN1CCc2c(c3ccccc3n2C)C1=O` it is 0.0315. On the same count and under the same terms, then `Nc1nc(F)nc2c1ncn2[C@@H]1O[C@H](CO)[C@@H](O)[C@@H]1O`, with 0.0242.

Take `COCc1c(C(C)C)nc(C(C)C)c(/C=C/[C@@H](O)C[C@@H](O)CC(=O)O)c1-c1ccc(F)cc1`: the log fold change Tl+ flux was 0.216 (active).
